Reference: PubChem BioAssay
Activity calls are given as the source filed them.

Assays:
[1] = binders of probe aFSTL3 on microarray, primary screen, stem cell growth factor project, biochemical, small-molecule microarray, fluorescence 635/667 (AID 1064); settings: higher = more signal;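 further: measures binding of the biotinylated anti-FSTL3 antibody to printed compounds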
[2] = binders from COS7 lysate, DM2A8 probe, primary screen, torsin A project, cell lysate, small-molecule microarray, fluorescence 635/667 (AID 1065); settings: higher = more signal, COS7 lysate expressing mutant human TOR1A
[3] = binders of probe aFGF2 on microarray, primary screen, stem cell growth factor project, biochemical, small-molecule microarray, fluorescence 635/667 (AID 1067); settings: higher = more signal;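 further: measures binding of biotinylated aFGF2 protein to printed compounds on slides; z-score merges feature fluorescence and signal-to-noise across triplicate slides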
[4] = binders of probe aFGF10 on microarray, primary screen, stem cell growth factor project, biochemical, small-molecule microarray, fluorescence 635/667 (AID 1071); settings: higher = more signal;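 further: score merges 667 nm spot intensity and signal to noise from triplicate slides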
[5] = molecular target: Neurogenic locus notch homolog protein 2 (Homo sapiens) (UniProt Q04721); test: Notch2 binders on small-molecule microarrays, primary screen, biochemical, small-molecule microarray, 635 nm fluorescence, stem cell growth factors (AID 1073); settings: Notch2 binding, higher = more signal
[6] = molecular target: Pro-neuregulin-1, membrane-bound isoform (Homo sapiens) (UniProt Q02297); test: NRG1 binders on small-molecule microarrays, primary screen, psychiatric disease protein project, biochemical, small-molecule microarray, fluorescence 635/667 (AID 1075); settings: NRG1 binding, 635 nm fluorescence, higher = more signal;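 further: score combines 667 nm spot fluorescence with signal to noise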
[7] = system: Neuregulin-1 EGF-like domain; test: binders of neuregulin-1 EGF-like domain, primary screen, biochemical, small-molecule microarray, 635 nm fluorescence (AID 1081); settings: small-molecule microarray binding, higher = more signal;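 further: binding of the protein to compounds printed on small-molecule microarray slides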
[8] = FRG1 promoter luciferase signal modulators, primary screen, FRG1 inhibition for FSHD, cell-based, C2C12 myotubes, firefly/Renilla luciferase, luminescence (AID 1084); settings: higher = more signal, called active from +8 up or from −8 down
[9] = binders of probe aFST on microarray, primary screen, stem cell growth factor project, biochemical, small-molecule microarray, fluorescence 635/667 (AID 1086); settings: higher = more signal;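 further: score merges 667 nm fluorescence with signal-to-noise of each printed compound spot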
[10] = binders of probe aHhip on microarray, primary screen, stem cell growth factor project, biochemical, small-molecule microarray, fluorescence 635/667 (AID 1087); settings: higher = more signal;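 further: score merges spot fluorescence at 667nm with spot signal to noise ratio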
[11] = system: PRMT1 (protein arginine N-methyltransferase 1); test: PRMT1 binders on small-molecule microarrays, primary screen, biochemical, small-molecule microarray, 635 nm fluorescence (AID 1088); settings: small-molecule microarray binding, higher = more signal;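 further: binding of Prmt1 protein to compounds spotted on small-molecule microarray slides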
[12] = yeast growth modulation, basal conditions, primary screen, YJM789 clinical isolate, OD600, 24 h (AID 1089);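 further: growth of clinical yeast isolate S. cerevisiae YJM 789 seeded 1000 cells per well; test concentration not given here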; settings: S. cerevisiae YJM789 growth, higher = more signal, called active from +8 up or from −8 down
[13] = fission yeast growth modulation, primary screen, strain 972, OD600, 24 h, no modulator (AID 1090);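 further: basal condition with compound alone and no growth modifier present; test concentration not given here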; settings: S. pombe 972 growth, higher = more signal, called active from +8 up or from −8 down
[14] = S. cerevisiae growth modulation with rapamycin, primary screen, strain BY4716, OD600, 96 h (AID 1091); settings: higher = more signal, called active from +8 up or from −8 down; further: test concentration not given here
[15] = molecular target: Torsin-1A-interacting protein 2 (Homo sapiens) (UniProt Q8NFQ8); test: LULL1 binders on small-molecule microarray, primary screen, cell lysate, human LULL1 lysate, 635/667 nm fluorescence (AID 1092); settings: hLULL1 lysate binding, 635 nm fluorescence, higher = more signal;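 further: probe is lysate of COS7 cells overexpressing human LULL1; score merges per-feature 667 nm fluorescence with signal-to-noise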
[16] = E. coli growth modulation, two-sided OD650, primary screen, E. coli filamentation project, strain DRC41, 24 h (AID 1093); settings: OD650, 24 h, higher = more signal, called active from +8 up or from −8 down;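 further: MC1000 strain lacking acrAB efflux and sulA so SOS filamentation is blocked; test concentration not given here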
[17] = small-molecule microarray binders of probe aLefty2, primary screen, biochemical, biotinylated probe, 635/667 nm fluorescence (AID 1094); settings: higher = more signal;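 further: score merges spot fluorescence near 667 nm with spot signal-to-noise ratio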
[18] = system: Noggin (protein binding on small-molecule microarray); test: Noggin binders on small-molecule microarray, primary screen, biochemical, 635/667 nm fluorescence (AID 1095); settings: 635 nm fluorescence, higher = more signal;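 further: score merges 667 nm feature fluorescence with signal to noise over triplicate slides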
[19] = molecular target: Neurogenic locus notch homolog protein 3 (Homo sapiens) (UniProt Q9UM47); test: NOTCH3 binders on small-molecule microarray, primary screen, biochemical, 635/667 nm fluorescence (AID 1096); settings: NOTCH3 binding, 635 nm fluorescence, higher = more signal
[20] = small-molecule microarray binders of probe aEGFR, primary screen, biochemical, biotinylated probe, 635/667 nm fluorescence (AID 1097); settings: higher = more signal;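 further: probe is a biotinylated anti-EGFR antibody binding compounds printed on slides; score combines fluorescence near 667 nm and signal to noise of each spot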

Sequence of Pro-neuregulin-1, membrane-bound isoform (Homo sapiens) (Q02297 whole entry, looked up, the tested form may be a part, canonical isoform): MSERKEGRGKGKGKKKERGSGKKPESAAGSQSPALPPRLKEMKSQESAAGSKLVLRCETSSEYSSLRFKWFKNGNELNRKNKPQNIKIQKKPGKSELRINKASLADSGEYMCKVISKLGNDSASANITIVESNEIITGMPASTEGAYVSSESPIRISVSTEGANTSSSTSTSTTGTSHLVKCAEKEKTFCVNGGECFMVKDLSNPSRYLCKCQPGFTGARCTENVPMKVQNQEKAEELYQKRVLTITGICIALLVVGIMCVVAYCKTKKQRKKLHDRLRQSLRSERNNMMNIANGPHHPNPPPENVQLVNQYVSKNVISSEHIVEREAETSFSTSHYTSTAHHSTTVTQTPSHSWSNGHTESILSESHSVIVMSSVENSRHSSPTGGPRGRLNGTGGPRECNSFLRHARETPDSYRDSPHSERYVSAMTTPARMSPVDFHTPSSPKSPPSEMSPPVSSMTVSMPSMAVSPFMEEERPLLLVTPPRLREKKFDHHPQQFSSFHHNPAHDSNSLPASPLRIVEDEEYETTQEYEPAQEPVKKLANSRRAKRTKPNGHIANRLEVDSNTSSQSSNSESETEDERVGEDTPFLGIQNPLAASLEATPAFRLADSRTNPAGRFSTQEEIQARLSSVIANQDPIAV
Sequence of Neurogenic locus notch homolog protein 2 (Homo sapiens) (Q04721 whole entry, looked up, canonical isoform): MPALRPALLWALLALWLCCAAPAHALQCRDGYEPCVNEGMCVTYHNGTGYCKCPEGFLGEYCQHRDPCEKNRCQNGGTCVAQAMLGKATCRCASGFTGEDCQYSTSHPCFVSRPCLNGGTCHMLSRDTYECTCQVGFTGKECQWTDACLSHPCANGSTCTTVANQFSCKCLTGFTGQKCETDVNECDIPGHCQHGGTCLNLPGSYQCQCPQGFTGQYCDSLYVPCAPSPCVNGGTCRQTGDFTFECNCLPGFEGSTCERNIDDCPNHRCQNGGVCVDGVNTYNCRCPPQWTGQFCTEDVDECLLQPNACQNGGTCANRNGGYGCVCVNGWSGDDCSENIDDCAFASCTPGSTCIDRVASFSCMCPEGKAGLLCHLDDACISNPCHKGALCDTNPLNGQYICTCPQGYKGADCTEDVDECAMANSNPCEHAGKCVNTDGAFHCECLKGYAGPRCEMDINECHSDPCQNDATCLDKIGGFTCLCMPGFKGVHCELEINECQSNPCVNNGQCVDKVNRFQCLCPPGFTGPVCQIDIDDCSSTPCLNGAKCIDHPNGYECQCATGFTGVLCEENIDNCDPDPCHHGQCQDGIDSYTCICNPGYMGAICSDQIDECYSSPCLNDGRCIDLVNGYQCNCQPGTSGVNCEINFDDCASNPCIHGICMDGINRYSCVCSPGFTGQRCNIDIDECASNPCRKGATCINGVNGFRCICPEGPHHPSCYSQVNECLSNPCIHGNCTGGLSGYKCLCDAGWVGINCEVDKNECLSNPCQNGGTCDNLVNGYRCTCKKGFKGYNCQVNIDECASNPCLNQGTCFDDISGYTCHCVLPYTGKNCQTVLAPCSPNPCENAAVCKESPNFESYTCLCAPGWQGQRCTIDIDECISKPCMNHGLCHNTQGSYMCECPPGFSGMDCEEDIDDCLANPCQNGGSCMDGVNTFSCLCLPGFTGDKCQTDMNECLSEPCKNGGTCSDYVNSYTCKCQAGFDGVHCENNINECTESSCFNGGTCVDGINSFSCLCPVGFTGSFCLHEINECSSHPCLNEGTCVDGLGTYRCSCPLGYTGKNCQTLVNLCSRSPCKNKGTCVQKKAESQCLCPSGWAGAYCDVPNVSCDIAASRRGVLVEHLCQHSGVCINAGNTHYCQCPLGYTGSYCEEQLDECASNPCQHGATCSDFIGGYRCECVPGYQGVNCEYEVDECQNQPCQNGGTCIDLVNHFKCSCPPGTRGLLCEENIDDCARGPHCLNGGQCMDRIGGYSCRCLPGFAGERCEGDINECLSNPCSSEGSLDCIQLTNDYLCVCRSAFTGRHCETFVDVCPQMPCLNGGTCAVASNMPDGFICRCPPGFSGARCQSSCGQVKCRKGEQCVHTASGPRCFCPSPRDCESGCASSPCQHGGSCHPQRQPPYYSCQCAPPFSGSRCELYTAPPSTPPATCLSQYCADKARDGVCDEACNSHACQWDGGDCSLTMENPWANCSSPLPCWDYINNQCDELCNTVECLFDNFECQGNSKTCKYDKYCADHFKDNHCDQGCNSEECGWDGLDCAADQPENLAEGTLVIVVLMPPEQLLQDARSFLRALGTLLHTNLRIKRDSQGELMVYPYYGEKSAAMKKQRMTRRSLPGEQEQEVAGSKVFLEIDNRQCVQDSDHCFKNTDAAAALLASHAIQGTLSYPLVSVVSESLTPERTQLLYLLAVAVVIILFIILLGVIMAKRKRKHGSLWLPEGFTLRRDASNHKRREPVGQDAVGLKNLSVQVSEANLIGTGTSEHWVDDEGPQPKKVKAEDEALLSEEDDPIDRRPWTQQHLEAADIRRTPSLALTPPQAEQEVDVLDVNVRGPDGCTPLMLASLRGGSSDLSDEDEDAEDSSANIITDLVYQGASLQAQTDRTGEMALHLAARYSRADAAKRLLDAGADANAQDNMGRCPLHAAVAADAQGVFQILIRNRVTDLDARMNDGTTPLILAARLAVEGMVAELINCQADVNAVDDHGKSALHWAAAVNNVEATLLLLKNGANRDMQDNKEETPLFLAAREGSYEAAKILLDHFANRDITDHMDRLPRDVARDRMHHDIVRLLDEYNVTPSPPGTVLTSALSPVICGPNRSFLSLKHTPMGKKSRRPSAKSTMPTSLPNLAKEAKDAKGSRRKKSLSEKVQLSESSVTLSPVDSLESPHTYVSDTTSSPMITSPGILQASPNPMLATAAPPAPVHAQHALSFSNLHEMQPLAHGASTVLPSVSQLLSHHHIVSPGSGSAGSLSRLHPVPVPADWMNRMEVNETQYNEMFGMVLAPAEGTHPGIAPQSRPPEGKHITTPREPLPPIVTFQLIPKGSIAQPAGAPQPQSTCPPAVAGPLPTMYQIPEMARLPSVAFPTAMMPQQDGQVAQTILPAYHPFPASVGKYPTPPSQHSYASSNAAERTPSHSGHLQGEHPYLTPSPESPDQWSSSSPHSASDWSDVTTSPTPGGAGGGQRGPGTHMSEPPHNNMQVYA
Sequence of Torsin-1A-interacting protein 2 (Homo sapiens) (Q8NFQ8 whole entry, looked up): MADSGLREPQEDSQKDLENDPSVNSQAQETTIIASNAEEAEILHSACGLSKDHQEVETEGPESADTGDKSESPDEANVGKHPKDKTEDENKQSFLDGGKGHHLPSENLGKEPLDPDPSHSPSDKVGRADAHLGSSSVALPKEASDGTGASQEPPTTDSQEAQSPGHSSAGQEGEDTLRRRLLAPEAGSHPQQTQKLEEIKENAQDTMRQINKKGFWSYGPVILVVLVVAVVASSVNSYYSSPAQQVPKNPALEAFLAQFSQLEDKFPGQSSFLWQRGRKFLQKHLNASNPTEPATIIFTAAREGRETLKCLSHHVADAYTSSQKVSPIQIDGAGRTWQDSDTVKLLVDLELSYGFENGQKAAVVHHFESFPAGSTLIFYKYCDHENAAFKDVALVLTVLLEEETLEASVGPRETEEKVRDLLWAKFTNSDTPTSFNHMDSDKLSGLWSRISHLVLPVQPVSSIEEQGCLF

Compound	composite z-score [1]	composite z-score [2]	composite z-score [3]	composite z-score [4]	composite z-score [5]	composite z-score [6]	composite z-score [7]	z-score [8]	composite z-score [9]	composite z-score [10]	composite z-score [11]	z-score [12]	z-score [13]	z-score [14]	composite z-score [15]	z-score [16]	composite z-score [17]	composite z-score [18]	composite z-score [19]	composite z-score [20]
CN(C)CCCNC(=O)[C@@]1(c2ccc([N+](=O)[O-])cc2)CC(=O)N(C2CCCCC2)[C@@H]1c1ccc(CO)cc1I	0.284	1.05	-0.087	-0.0752	-0.0551	0.314	1.34	-0.635 (inactive)	-0.364	-0.266	1.07	-1.13 (inactive)	-20.1 (active)	-3.11 (inactive)	1.84	-0.112 (inactive)	-0.147	0.331	0.215	-0.0679
COc1ccc(CCNC(=O)[C@@]2(Sc3ccc(C)cc3)CC(=O)N(C3CCCCC3)[C@@H]2c2ccc(CO)cc2I)cc1	-0.113	0.567	0.0561	0.773	1.23	1.29	1.02	-1.57 (inactive)	0.306	-0.0237	1.42	-1.11 (inactive)	0.0408 (inactive)	0.766 (inactive)	2.71	-0.0209 (inactive)	-0.0823	0.53	1.1	0.0414
O=C1O[C@@H](c2ccccc2)[C@@H](c2ccccc2)N2[C@@H](c3ccc(OCCO)cc3)[C@]3(C(=O)Nc4ccccc43)[C@@H](C(=O)NC[C@H](O)c3ccccc3)[C@H]12	-0.0164	0.0007	-0.019	-0.0455	1.27	1.24	1.26	-2.2 (inactive)	0.322	-0.145	1.35	1.63 (inactive)	1.59 (inactive)	4.14 (inactive)	2.44	-0.46 (inactive)	0.161	0.457	0.488	0.174
CN(C)C(=O)[C@@]1(Cc2ccccc2CN=[N+]=[N-])N=C(c2ccc(OCCCO)cc2)O[C@H]1c1ccccc1	0.214	-0.163	0.0575	0.663	0.604	1.17	0.91	-2.25 (inactive)	0.46	-0.169	1.32	0.365 (inactive)	0.0586 (inactive)	34.7 (active)	3.32	0.632 (inactive)	0.0561	0.788	0.301	-0.0356
O=C1C2C=CC(C(O)c3ccc(F)cc3)N(Nc3ccccc3F)C2C(=O)N1c1ccccc1 (stereo not given)	0.185	-0.333	0.124	0.439	1.16	1.99	1.23	-1.43 (inactive)	0.886	0.21	0.778	0.105 (inactive)	-0.268 (inactive)	0.0787 (inactive)	3.48	-0.42 (inactive)	0.0224	-0.503	1.13	-0.0549
CN(C)C(=O)[C@]1(Cc2ccccc2N=[N+]=[N-])N=C(c2ccc(OCCCO)cc2)O[C@@H]1c1ccccc1	0.127	0.227	0.0901	0.071	1.31	1.78	1.13	-2.65 (inactive)	0.627	-0.374	1.39	-0.958 (inactive)	-2.29 (inactive)	-0.195 (inactive)	3.02	0.677 (inactive)	0.149	1.21	0.905	-0.0512
[N-]=[N+]=Nc1ccccc1[C@H]1OC(c2ccc(OCCCO)cc2)=N[C@@]1(Cc1ccccc1)C(=O)O	0.0481	0.466	0.0363	0.641	1.05	1.69	1.3	1.02 (inactive)	0.693	-0.374	1.3	0.206 (inactive)	-0.329 (inactive)	-1.06 (inactive)	3.3	0.355 (inactive)	-0.0152	0.875	1.11	-0.0351
CCCCCN1CC=CC23O[C@@H]4/C=C\CCCOC(=O)C4[C@H]2C(=O)N(CCCO)[C@@H]3C1=O (stereo not given in full)	-0.181	1.14	-0.156	0.116	-0.573	0.753	1.47	-0.16 (inactive)	-0.533	-0.11	0.83	-1.03 (inactive)	-0.81 (inactive)	-1.67 (inactive)	3.58	2.35 (inactive)	-0.135	-0.103	0.165	-0.186
C=C(CCCC)C(=O)CC[C@H](OC(=O)c1cccnc1)c1ccccc1OCCO	0.453	0.657	-0.0573	0.726	-0.261	-0.113	0.22	1.28 (inactive)	0.0241	0.0505	0.449	-2.23 (inactive)	-2.01 (inactive)	-1.34 (inactive)	-0.0709	0.576 (inactive)	-0.19	0.282	0.214	-0.0656
CN1C(=O)C2C=CC(C(O)c3cc(C(F)(F)F)cc(C(F)(F)F)c3)N(N3CCCCC3)C2C1=O (stereo not given)	0.104	-0.392	0.0173	0.395	1.41	0.416	0.892	0.215 (inactive)	0.498	-0.335	1.34	1.69 (inactive)	0.763 (inactive)	1.63 (inactive)	2.65	-0.627 (inactive)	0.254	-0.297	0.688	0.153
